Test results from PubChem BioAssay (Tox21).
Records with an inconclusive call do not appear. Entries that show only a call come without a potency. The source made the active and inactive calls. Calls follow the shape of the dose curve; as a rule, active = well fitted cell-killing curve with a large enough effect in the repeat runs; inconclusive = weak or mixed curves, or effect the other way; inactive = flat fitted curve, though single readings scatter.

Assay: cAMP Responsive Elements (CRE) small molecule antagonists, cell-based qHTS assay: qHTS cell viability counter screen (AID 2060913); also: nearly all actives have a fitted effect of over 40% in size
Conditions: CRE-bla HEK293T viability, CellTiter-Glo luminescence, 5 h; series mostly up to 92.4 µM
How it was run: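 HEK293T CRE-bla, 2,000 cells/well, 18 h preincubation; cpd in DMSO + NKH477 0.25 uM final, 3 h 37 C/5% CO2; LiveBLAzer 2 h RT, then CellTiter-Glo 30 min RT, luminescence.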
In the case of `CCOc1ccc2ccccc2c1C(=O)N[C@@H]1C(=O)N2[C@@H]1SC(C)(C)[C@@H]2C(=O)O`, the Potency is reported as “inactive”. In the case of `CN1[C@@H]2CC[C@H]1CC(OC(=O)C(O)c1ccccc1)C2` (stereo not given in full), the Potency is reported as “inactive”. For `O=Cc1ccc(C(=O)O)cc1`, the Potency was “inactive”. With `NC[C@H]1O[C@H](O[C@H]2[C@H](O)[C@@H](O[C@H]3O[C@H](CO)[C@@H](O)[C@H](N)[C@H]3O)[C@H](N)C[C@@H]2N)[C@H](N)[C@@H](O)[C@@H]1O` the viability change, negative = cytotoxic was -2.98% [at 18.9 µM] (inactive). In the case of `COc1cc(NS(=O)(=O)c2ccc(N)cc2)ncn1`, the Potency is reported as “inactive”. With `O=[N+]([O-])c1nccn1CO[C@@H](CO)[C@H](O)CO` the Potency was “inactive”. For `COC(=O)CC#N`, the Potency was “inactive”. For `CCCOc1ccc(S(=O)(=O)N2CCN(CC)CC2)cc1-c1nc2c(CC)n(Cc3ccccn3)nc2c(=O)[nH]1`, the Potency was “inactive”. In the case of `Cc1ccc(S)cc1`, the Potency is reported as “inactive”. For `Cc1c(C(=O)c2c[nH]n(C)c2=O)ccc(S(C)(=O)=O)c1C1=NOCC1`, the Potency was “inactive”. For `OC(CCCN1CCCCC1)(c1ccccc1)c1ccccc1`, the Potency was “inactive”. With `CCCCCCC(=O)O` the Potency was “inactive”. For `CCCCCCCCCCCCCCCC(=O)OC`, the viability change, negative = cytotoxic was 14.8% [at 18.9 µM] (inactive). In the case of `COC(=O)c1ccc(C(=O)OC)c(C(=O)OC)c1`, the Potency is reported as “inactive”. For `Nc1ncn([C@H]2C[C@H](O)[C@@H](CO)O2)c(=O)n1`, the Potency was “inactive”. With `CC(=O)c1sc(C)nc1C` the Potency was “inactive”. With `CN(C(=O)c1c(O)c2ccccc2n(C)c1=O)c1ccccc1` the Potency was “inactive”. For `O=S(=O)(O)c1cc(O)c(O)c(S(=O)(=O)O)c1`, the Potency was “inactive”. With `COc1ccc(C(=O)CC(=O)c2ccc(C(C)(C)C)cc2)cc1` the Potency was “inactive”. With `O=C(O)c1ccc(-n2nc(-c3ccccc3O)nc2-c2ccccc2O)cc1` the Potency was “inactive”. In the case of `CN[C@H]1CC[C@@H](c2ccc(Cl)c(Cl)c2)c2ccc(S(N)(=O)=O)cc21`, the Potency is reported as “inactive”. For `CCCCC[Si](OCC)(OCC)OCC`, the Potency was “inactive”. For `O=C(O)c1cccnc1`, the Potency was “inactive”. In the case of `c1ccc2[nH]cnc2c1`, the Potency is reported as “inactive”. In the case of `CCCCC(CC)C(=O)OCCOCCOCCOC(=O)C(CC)CCCC` (stereo not given), the Potency is reported as “inactive”. In the case of `C=C(C)[C@@H]1CCC2=CC(=O)C[C@@H](C)[C@]2(C)C1`, the Potency is reported as “inactive”. For `Cc1nc(C)c(C)nc1C`, the Potency was “inactive”. With `C=Cc1ccccc1` the Potency was “inactive”. For `COC(=O)CC(C)CCC=C(C)C` (stereo not given), the Potency was “inactive”. In the case of `CCN(CC)C(=O)/C(C#N)=C/c1cc(O)c(O)c([N+](=O)[O-])c1`, the Potency is reported as “inactive”. With `Cc1cc2c(cc1CC(=O)c1sccc1S(=O)(=O)Nc1onc(C)c1Cl)OCO2` the Potency was “inactive”. For `CCOCC(O)COc1ccc(NC(=O)CC[S+](C)C)cc1` (stereo not given), the Potency was “inactive”. With `CC[C@]12CCCN3CCc4c(n(c5ccccc45)C(=O)C1)[C@@H]32` the Potency was “inactive”. In the case of `COc1ccccc1OCC(O)COC(N)=O` (stereo not given), the Potency is reported as “inactive”. With `O=S(=O)(c1cccc2cnccc12)N1CCCNCC1` the Potency was “inactive”. For `Cc1ncc[nH]1`, the Potency was “inactive”. With `Cc1ccccc1CCO` the Potency was “inactive”. With `CCCCCCCCCCCSCC(=O)O` the Potency was “inactive”. For `O=C(O)c1ccc(Cl)cc1Cl`, the Potency was “inactive”. For `C/C=C/C(=O)CCCC`, the Potency was “inactive”.

Assay: cAMP Responsive Elements (CRE) small molecule agonists, cell-based qHTS assay: qHTS cell viability counter screen (AID 2060914);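 also: viability read after 3 h of compound exposure; nearly all actives have a fitted effect of over 50% in size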
Conditions: CRE-bla HEK293T viability, CellTiter-Glo luminescence, 5 h; series mostly up to 92.4 µM
How it was run: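 Cells are seeded and incubated 18 h, treated with compounds in DMSO for 3 h, read for the bla reporter, then given CellTiter-Glo; luminescence is measured after 30 min at room temperature.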
In the case of `CCOc1ccc2ccccc2c1C(=O)N[C@@H]1C(=O)N2[C@@H]1SC(C)(C)[C@@H]2C(=O)O`, the Potency is reported as “inactive”. In the case of `CN1[C@@H]2CC[C@H]1CC(OC(=O)C(O)c1ccccc1)C2` (stereo not given in full), the Potency is reported as “inactive”. With `O=Cc1ccc(C(=O)O)cc1` the Potency was “inactive”. With `NC[C@H]1O[C@H](O[C@H]2[C@H](O)[C@@H](O[C@H]3O[C@H](CO)[C@@H](O)[C@H](N)[C@H]3O)[C@H](N)C[C@@H]2N)[C@H](N)[C@@H](O)[C@@H]1O` the activity change, negative = cytotoxicity was -6.94% [at 18.9 µM] (inactive). In the case of `COc1cc(NS(=O)(=O)c2ccc(N)cc2)ncn1`, the Potency is reported as “inactive”. In the case of `O=[N+]([O-])c1nccn1CO[C@@H](CO)[C@H](O)CO`, the Potency is reported as “inactive”. For `COC(=O)CC#N`, the Potency was “inactive”. In the case of `CCCOc1ccc(S(=O)(=O)N2CCN(CC)CC2)cc1-c1nc2c(CC)n(Cc3ccccn3)nc2c(=O)[nH]1`, the Potency is reported as “inactive”. For `Cc1ccc(S)cc1`, the Potency was “inactive”. For `Cc1c(C(=O)c2c[nH]n(C)c2=O)ccc(S(C)(=O)=O)c1C1=NOCC1`, the Potency was “inactive”. For `OC(CCCN1CCCCC1)(c1ccccc1)c1ccccc1`, the Potency was “inactive”. For `CCCCCCC(=O)O`, the Potency was “inactive”. With `CCCCCCCCCCCCCCCC(=O)OC` the activity change, negative = cytotoxicity was -20.6% [at 18.9 µM] (inactive). With `COC(=O)c1ccc(C(=O)OC)c(C(=O)OC)c1` the Potency was “inactive”. With `Nc1ncn([C@H]2C[C@H](O)[C@@H](CO)O2)c(=O)n1` the Potency was “inactive”. With `CC(=O)c1sc(C)nc1C` the Potency was “inactive”. With `CN(C(=O)c1c(O)c2ccccc2n(C)c1=O)c1ccccc1` the Potency was “inactive”. With `O=S(=O)(O)c1cc(O)c(O)c(S(=O)(=O)O)c1` the Potency was “inactive”. In the case of `COc1ccc(C(=O)CC(=O)c2ccc(C(C)(C)C)cc2)cc1`, the Potency is reported as “inactive”. In the case of `O=C(O)c1ccc(-n2nc(-c3ccccc3O)nc2-c2ccccc2O)cc1`, the Potency is reported as “inactive”. For `CN[C@H]1CC[C@@H](c2ccc(Cl)c(Cl)c2)c2ccc(S(N)(=O)=O)cc21`, the Potency was “inactive”. In the case of `CCCCC[Si](OCC)(OCC)OCC`, the Potency is reported as “inactive”. For `O=C(O)c1cccnc1`, the Potency was “inactive”. In the case of `c1ccc2[nH]cnc2c1`, the Potency is reported as “inactive”. With `CCCCC(CC)C(=O)OCCOCCOCCOC(=O)C(CC)CCCC` (stereo not given) the Potency was “inactive”. For `C=C(C)[C@@H]1CCC2=CC(=O)C[C@@H](C)[C@]2(C)C1`, the Potency was “inactive”. In the case of `Cc1nc(C)c(C)nc1C`, the Potency is reported as “inactive”. In the case of `C=Cc1ccccc1`, the Potency is reported as “inactive”. With `COC(=O)CC(C)CCC=C(C)C` (stereo not given) the Potency was “inactive”. For `CCN(CC)C(=O)/C(C#N)=C/c1cc(O)c(O)c([N+](=O)[O-])c1`, the Potency was “inactive”. With `Cc1cc2c(cc1CC(=O)c1sccc1S(=O)(=O)Nc1onc(C)c1Cl)OCO2` the Potency was “inactive”. With `CCOCC(O)COc1ccc(NC(=O)CC[S+](C)C)cc1` (stereo not given) the Potency was “inactive”. In the case of `CC[C@]12CCCN3CCc4c(n(c5ccccc45)C(=O)C1)[C@@H]32`, the Potency is reported as “inactive”. In the case of `COc1ccccc1OCC(O)COC(N)=O` (stereo not given), the Potency is reported as “inactive”. In the case of `O=S(=O)(c1cccc2cnccc12)N1CCCNCC1`, the Potency is reported as “inactive”. In the case of `Cc1ncc[nH]1`, the Potency is reported as “inactive”. For `Cc1ccccc1CCO`, the Potency was “inactive”. With `CCCCCCCCCCCSCC(=O)O` the Potency was “inactive”. With `O=C(O)c1ccc(Cl)cc1Cl` the Potency was “inactive”. With `C/C=C/C(=O)CCCC` the Potency was “inactive”.
